Bioassay records: PubChem BioAssay, National Center for Advancing Translational Sciences (NCATS)
12-LOX inh = Primary qHTS assay for inhibitors of human arachidonate 12S-lipoxygenase (ALOX12): Round 2; Polyunsaturated fatty acid lipoxygenase ALOX12 (Homo sapiens), P18054; purified 12hLO, xylenol orange hydroperoxide absorbance; Potency, µM (highest dose often 108 µM), for inactives: at the highest dose activity change, negative = inhibition, hits mostly inhibitors; hit rate 1.1% among 580,000; AID 1671190, 2021; also: % is scaled to controls: 0 for no effect and ±100 for the full control effect
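Purified human 12hLO (150 nM final) in 25 mM Hepes, 0.01% Triton X-100, pH 7.0 was preincubated 15 min at room temperature with compound. Then 40 uM arachidonic acid was added, 30 min. Hydroperoxide was read by Fe-XO absorbance ratio 573/405 nm.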
G9a inh = qHTS Assay for Inhibitors of Histone Lysine Methyltransferase G9a. Histone-lysine N-methyltransferase EHMT2 (Homo sapiens), Q96KQ7. G9a H3K9 monomethylation, AlphaScreen, 2 h. Potency, µM (top dose mostly 102 µM), without a hit: at the highest dose activity, negative = inhibition, actives largely listed as inhibitors. hit rate 8.8% among 350,000; also: % is scaled to controls: 0 for no effect and ±100 for the full control effect; nearly all actives have a fitted effect of over 75% in size
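Quantitative HTS format: methyltransferase activity on a biotin-tagged H3K9 peptide is measured by AlphaScreen, using a rabbit anti-monomethyl-H3K9 antibody with streptavidin donor and anti-IgG acceptor beads. Final levels are 20 nM enzyme, 500 nM peptide, 20 uM SAM; 2 h RT.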
Sfp PPTase inh = qHTS Assay for Inhibitors of Bacillus subtilis Sfp phosphopantetheinyl transferase (PPTase); Potency, µM, without a hit: largest response in the series, negative = inhibition, usual class: inhibitors; hit rate 3.5% among 310,000; Biochemical Sfp PPTase activity, qHTS; 4'-phosphopantetheinyl transferase ffp (Bacillus subtilis), Q9F4F7;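 also: the enzyme is Sfp with the accession as filed and its product quenches rhodamine fluorescence; 0% = enzyme reaction without inhibitor and -100% = no enzyme wells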
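Compounds were incubated with enzyme (final 15 nM) for 15 min at room temperature before substrate addition started the reaction. Fluorescence at 525 nm excitation, 598 nm emission was recorded immediately and after 30 minutes.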
BAZ2B block = qHTS Assay for Inhibitors of BAZ2B | hit rate 4.4% among 360,000 | AlphaScreen BAZ2B-H3K14Ac peptide displacement | Bromodomain adjacent to zinc finger domain protein 2B (Homo sapiens), Q9UIF8 | Potency, µM (top dose mostly 114 µM), for the others: at the highest dose activity change, negative = inhibition, most hits filed as inhibitors; also: % is scaled to controls: 0 for no effect and ±100 for the full control effect; nearly all actives have a fitted effect of over 60% in size
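Compounds, titrated to a top concentration of 110 uM, were incubated 30 min at room temperature with preformed BAZ2B/acetyl-K14 H3 peptide complex (50 nM each). Proximity signal was measured by AlphaScreen after 20 min with beads.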
JMJD2A Tudor = qHTS Assay for Inhibitors of JMJD2A-Tudor Domain; Lysine-specific demethylase 4A (Homo sapiens), O75164; AlphaScreen JMJD2A-Tudor / H3K4me3 peptide binding; Potency, µM (top dose mostly 114 µM), for the others: top-dose activity change, negative = inhibition, usual class: inhibitors; hit rate 4.4% among 390,000; AID 504339, 2011; also: % is scaled to controls: 0 for no effect and ±100 for the full control effect; nearly all actives have a fitted effect of over 50% in size
HP1b chromo inh = HTS for Inhibitors of HP1-beta Chromodomain Interactions with Methylated Histone Tails; AID 540317, 2011; hit rate 0.56% among 390,000; Potency, µM (doses to about 114 µM), for inactives: top-dose activity change, negative = inhibition, hits mostly inhibitors; Chromobox protein homolog 1 (Homo sapiens), P83916; AlphaScreen HP1-beta / biotin-H3K9me3 peptide binding; also: nearly all actives have a fitted effect of over 70% in size
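AlphaScreen: HP1-beta (50 nM) preformed 30 min with biotin-H3(1-18)K9me3 peptide (50 nM) in PBS pH 7.4, 0.01% Tween-20. Compound added for 30 min at RT, then streptavidin donor/nickel chelate acceptor beads (10 ug/mL) for 30 min.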
An asterisk follows results filed as active; [ ] = another dose, or the depositor's remark. Most compounds without a hit are left out; they make up all but 8.7% or so of the library. Calls follow the shape of the dose curve; as a rule, active = well fitted curve in the direction sought with a large enough effect; inconclusive = small, poorly fitted or top-dose-only effect, or another doubt; inactive = no such curve, though single readings can be large; an effect the other way counts as inactive or inconclusive. Potency is read from the fitted curve at half-maximal effect.

How did Cc1ccc(-c2csc(Nc3ccc(S(N)(=O)=O)cc3)n2)cc1C do in these assays?
12-LOX inh: 45µM*

Results for CC(=O)N[C@H]1CN(C(=O)c2ccccc2C(F)(F)F)C[C@@H]1C1CC1 ?
12-LOX inh: 60%

How did Cc1cccn2c(Nc3ccc4c(c3)OCCO4)c(-c3ccc(Br)o3)nc12 do in these assays?
12-LOX inh: inconclusive; G9a inh: 11µM*; BAZ2B block: 11µM*; JMJD2A Tudor: 22µM*; HP1b chromo inh: inconclusive

How did Cc1ccc(S(=O)(=O)NCC(=O)OCC(=O)c2cc(C)n(-c3ccccc3)c2C)cc1 do in these assays?
12-LOX inh: -12%; G9a inh: inconclusive; Sfp PPTase inh: -18%; BAZ2B block: inconclusive; JMJD2A Tudor: -23%; HP1b chromo inh: -18%

How did O=C(Nc1ccc(N2CCOCC2)cc1)[C@H]1CN(Cc2ccccc2)C[C@H]1C(=O)O do in these assays?
12-LOX inh: 2%

What do the screens show for `O=C(N/N=C/c1ccc(Cl)cc1)C1CC1`?
12-LOX inh: 23%

What do the screens show for `CC(Oc1ccccc1)C(=O)N1CCC2(CC1)NC(=O)N(c1ccccc1Cl)N2` (stereo unspecified)?
12-LOX inh: 1.4µM*

Results for O=C(COc1ccc(-c2ccccc2)cc1)N1CCCC1 ?
12-LOX inh: -14%; G9a inh: 35µM*; Sfp PPTase inh: 10%; BAZ2B block: inconclusive; JMJD2A Tudor: -9%; HP1b chromo inh: 22%

Results for CCCc1cc(=O)n2[nH]c(NC(=O)c3ccco3)nc2n1 ?
12-LOX inh: inconclusive; G9a inh: 79µM*; Sfp PPTase inh: -8%; BAZ2B block: -26%; JMJD2A Tudor: 6%; HP1b chromo inh: 23%

What do the screens show for `COc1ccccc1CNC(=O)Cc1c(C)c2ccc(OC)c(C)c2oc1=O`?
12-LOX inh: -17%

What do the screens show for `COc1cccc(-n2cnc(=O)c3cccnc32)c1`?
12-LOX inh: -6%; G9a inh: 5%[59 µM]; Sfp PPTase inh: 8%; BAZ2B block: 2%; JMJD2A Tudor: -3%; HP1b chromo inh: 37%

How did CCCC(=O)Nc1ccc(NC(=O)c2ccccc2OC)cn1 do in these assays?
12-LOX inh: -17%; G9a inh: -4%[59 µM]; Sfp PPTase inh: 14%; BAZ2B block: -4%; JMJD2A Tudor: 6%; HP1b chromo inh: 11%

How did COc1ccc(CC(=O)NC(C)c2ccco2)cc1 (stereo unspecified) do in these assays?
12-LOX inh: -32%

How did CC(C)Cc1nnc(NC(=O)c2cccc(S(=O)(=O)N3CCOCC3)c2)s1 do in these assays?
12-LOX inh: inconclusive; G9a inh: -40%[59 µM]; BAZ2B block: 7%; JMJD2A Tudor: -16%; HP1b chromo inh: 25%

Results for C[C@@H](O)CNC(=O)c1nc(-c2ccc3cc[nH]c3c2)no1 ?
12-LOX inh: 14%

What do the screens show for `O=C1c2ccccc2CC1Sc1nnc(-c2ccncc2)o1` (stereo unspecified)?
12-LOX inh: 0%; G9a inh: inconclusive; Sfp PPTase inh: -17%; BAZ2B block: -21%; JMJD2A Tudor: inconclusive; HP1b chromo inh: 45%

How did O=C(CSc1nc2ccc(Cl)cc2[nH]1)c1ccc2c(c1)OCO2 do in these assays?
12-LOX inh: 11µM*; G9a inh: 35µM*; Sfp PPTase inh: 79µM*; BAZ2B block: 50µM*; JMJD2A Tudor: 22µM*; HP1b chromo inh: 22%

Results for CC1CN(C(=O)c2ccc(C(=O)c3ccccc3)cc2)CC(C)O1 (stereo unspecified) ?
12-LOX inh: -7%; G9a inh: 0%[59 µM]; Sfp PPTase inh: 20%; BAZ2B block: 4%; JMJD2A Tudor: -13%; HP1b chromo inh: 30%

Results for CC(Sc1nnnn1C)C(=O)c1ccc(F)c(F)c1 (stereo unspecified) ?
12-LOX inh: -1%

What do the screens show for `COCCNC(=O)/C(C#N)=C/c1ccccc1Br`?
12-LOX inh: -14%; G9a inh: 4%; Sfp PPTase inh: 5%; BAZ2B block: -13%; JMJD2A Tudor: 18µM*; HP1b chromo inh: -3%

Results for O=C(/C=C/c1ccco1)Nc1cccc(C(=O)Nc2ccccc2C(=O)O)c1 ?
12-LOX inh: -45%; Sfp PPTase inh: 56µM*; BAZ2B block: inconclusive; JMJD2A Tudor: 79µM*; HP1b chromo inh: -18%

How did CCN(CC)CCNC(=O)CCc1ncc(-c2ccc(F)cc2)o1 do in these assays?
12-LOX inh: 12%

What do the screens show for `O=C(CCc1nc2ccccc2s1)Nc1ccccc1`?
12-LOX inh: inconclusive; G9a inh: 2%; Sfp PPTase inh: 6%; BAZ2B block: -2%; JMJD2A Tudor: 2%; HP1b chromo inh: 47%

What do the screens show for `Cc1nn2c(c1-c1ccnn1C(C)C)N(Cc1ccc(C(=O)O)s1)CCC2`?
12-LOX inh: 28µM*

How did S=C(Nc1ccccc1)Nc1nc2ccccc2n1CCOc1ccc(Cl)cc1 do in these assays?
12-LOX inh: 8.9µM*; G9a inh: -10%[59 µM]; Sfp PPTase inh: inconclusive; BAZ2B block: 7.1µM*; JMJD2A Tudor: inconclusive; HP1b chromo inh: inconclusive

How did CCOc1ccc(Nc2nc(NCC3CCCO3)c3ccccc3n2)cc1 (stereo unspecified) do in these assays?
12-LOX inh: inconclusive; G9a inh: 40µM*; Sfp PPTase inh: 35µM*; BAZ2B block: 32µM*; JMJD2A Tudor: inconclusive; HP1b chromo inh: 2%

Results for COc1ccc(/C(Cl)=C(/C=N/O)c2ccc(OC)cc2)cc1 ?
12-LOX inh: -18%

How did CCCN(CCC(=O)Nc1cc(OC)cc(OC)c1)CC1CC1 do in these assays?
12-LOX inh: inconclusive; G9a inh: 45µM*; Sfp PPTase inh: inconclusive; BAZ2B block: inconclusive; JMJD2A Tudor: -34%; HP1b chromo inh: 10%
